The source made the active and inactive calls. Rule for the calls: active = hit-call score of the fitted dose curve at least 0.9, where 1 is the maximum; inactive = score below 0.9.

From PubChem BioAssay (EPA / NIEHS) come the findings set out here.

The experiment in a line: CCTE_Shafer_MEA_dev_network_spike_number: CCTE's Neural Network Formation Assay for Number of Network Spikes, Shafer Lab (AID 2284048).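 Note: synchronized bursts across electrodes counted on days 5 7 9 12 and integrated as AUC.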 The method, then: CCTE_Shafer_MEA_dev assay is conducted using Axion Biosystems 48 well microelectrode array (MEA) plates and Maestro recording system. Each well of the MEA plate contains a grid of 16 microelectrodes embedded in the culture surface. Electrically active cells, such as neurons, can be cultured over the electrodes, and electrical activity in these cells can be recorded extracellularly. The spontaneous firing of neurons is captured from each electrode on a microsecond timescale providing both temporally and spatially precise data. […] The CCTE_Shafer_MEA_dev assay uses primary cultures of rat cortical neurons. Recordings are made on days post-plating 5, 7, 9 and 12. As these cultures mature over time, neural networks develop functional activity and form cohesive networks in which electrical activity can be highly coordinated. CCTE_Shafer_MEA_dev_network_spike_number is 1 of 19 assay components of the CCTE_Shafer_MEA_dev assay. It measures the number of network spikes (temporally-clustered groups of action potential firing across multiple electrodes) during a recording in a microelectrode array (MEA) using Axion Biosystems Maestro 768 channel amplifier with the AxIS adaptive spike detector. To collapse across multiple recordings made on days post-plating 5, 7, 9 and 12, the trapezoidal area-under-the-curve of the component is calculated.Data from the assay component CCTE_Shafer_MEA_dev_network_spike_number was analyzed into 1 assay endpoint. This assay endpoint, CCTE_Shafer_MEA_dev_network_spike_number, was analyzed in the negative analysis fitting direction relative to DMSO as the negative control and baseline of activity. Using a type of functional reporter, gain or loss-of-signal activity can be used to understand electrical activity.
On the day prior to culture, each well was coated thoroughly with 150 uL of 0.05% polyethyleneimine (PEI, Sigma Cat P3143) in 50 mM HEPES (Sigma Cat H7523) at a pH of 8. The plate was incubated at 37C for one hour. PEI was rinsed out with 500 uL of sterile water three times. Plates were stored at 4C until the day of culture. This culture was plated at a seeding density of 1.5 x 10^5 cells/well on a 48-well MEA plate, prepared as described above. Cells were administered via a 25 uL media/laminin ([…]; Sigma Cat L2020-1MG) drop directly onto the microelectrode array, as adding the cells with the laminin results in better attachment than pre-coating with laminin. After 2 hours, an additional 475 uL of cortical media was added and the cells returned to the incubator. Exposure starts at day 0 of plating and is continued over twelve days of network development until the experiment is terminated. Cells are fed with fresh medium on DIV 5 and 9, following the recordings on those days. The entire volume of media in the well is exchanged and any vehicle or compound treatment is renewed. Complete details are found in OP-NHEERL/ISTD/SBB/TJS/2015-03-r0 (available on request, email shafer.tim@epa.gov). Measurement of the electrical activity is non-invasive, and recordings can be made from the same plate over multiple different days of the culture. In cortical neurons, this allows for the measurement of extracellular action potentials over the period during which networks form in the MEA plate.
As for `Nc1nc2ncc(CNc3ccc(C(=O)N[C@@H](CCC(=O)O)C(=O)O)cc3)nc2c(=O)[nH]1`, the outcome was inactive.
The result for `NC(=O)NO` reads “inactive”; that for `O=C1CCC(N2C(=O)c3ccccc3C2=O)C(=O)N1` (stereo not given), “inactive”.
For `CC[C@H](C)C(=O)O[C@H]1C[C@@H](C)C=C2C=C[C@H](C)[C@H](CC[C@@H]3C[C@@H](O)CC(=O)O3)[C@H]21`, the outcome was inactive.
Consider `CC[C@H]1OC(=O)[C@H](C)[C@@H](O[C@H]2C[C@@](C)(OC)[C@@H](O)[C@H](C)O2)[C@H](C)[C@@H](O[C@@H]2O[C@H](C)C[C@H](N(C)C)[C@H]2O)[C@](C)(O)C[C@@H](C)C(=O)[C@H](C)[C@@H](O)[C@]1(C)O`, for which the molecule was classed as inactive.
The result for `CCC(C)(C)C(=O)O[C@H]1C[C@@H](C)C=C2C=C[C@H](C)[C@H](CC[C@@H]3C[C@@H](O)CC(=O)O3)[C@H]21` reads “inactive”; that for `Cn1c(=O)c2c(ncn2C)n(C)c1=O`, “inactive”.
The result for `COc1ccc(-n2nc(C(F)F)cc2-c2ccc(S(C)=O)cc2)cc1` (stereo not given) reads “inactive”.
The result for `CNCc1ccc(NC(=O)c2c[nH]c3c2C(=O)CCC3)cc1` reads “inactive”; that for `O=P(OC(CCl)CCl)(OC(CCl)CCl)OC(CCl)CCl`, “inactive”.
